Bioassay records deposited in PubChem BioAssay by National Center for Advancing Translational Sciences (NCATS).
This is a sample that favours compounds with a hit; in the whole collection about 6.1% have one here.
D1 potentiator: human D1 dopamine receptor positive modulation; HEK293 TREx D1 cells, calcium flux, dopamine EC20 potentiation; hit rate 0.036% among 360,000; potentiation, % at 10 µM; AID 504651; in the data active means potentiation above about 30%; further: 0% is about no effect
Target sequence (P21728 whole entry, looked up): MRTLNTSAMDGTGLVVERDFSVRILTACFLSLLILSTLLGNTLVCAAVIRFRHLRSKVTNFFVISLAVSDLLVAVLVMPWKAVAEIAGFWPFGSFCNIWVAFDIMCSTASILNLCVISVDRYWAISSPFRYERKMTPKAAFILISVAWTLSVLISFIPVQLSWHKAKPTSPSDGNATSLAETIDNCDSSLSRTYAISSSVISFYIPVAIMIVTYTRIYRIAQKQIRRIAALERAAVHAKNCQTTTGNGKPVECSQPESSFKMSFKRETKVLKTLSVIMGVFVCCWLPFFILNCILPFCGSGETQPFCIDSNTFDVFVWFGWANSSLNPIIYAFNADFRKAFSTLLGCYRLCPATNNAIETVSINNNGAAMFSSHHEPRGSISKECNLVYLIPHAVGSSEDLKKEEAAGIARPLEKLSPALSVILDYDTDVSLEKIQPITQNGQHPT
D3 antag: blocks the human D3 dopamine receptor; P35462; D3R cells, DiscoveRx beta-arrestin luminescence, antagonist mode; hits give low values; max response, negative = inhibition, %; hit rate 2.5% among 360,000; AID 652054; in the data active means max response below about -50%; further: on the % scale 0 is the no-effect control and ±100 the full control effect
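Cells expressing the human receptor were seeded at 1500 cells/well, incubated overnight at 37 degrees C in 5% CO2, then exposed to library compounds with dopamine controls for 90 minutes at 37 degrees C before luminescent detection.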
D1 antag: antagonists of human D1 dopamine receptor | P21728 | HEK293 TREx D1 cells, calcium flux, dopamine EC80; hits give low values | activity change, negative = inhibition, % at 10 µM | hit rate 3.2% among 360,000; in the data active means activity change below about -30%; further: on the % scale 0 is the no-effect control and ±100 the full control effect
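Antagonism measured as reduced calcium response to an EC80 dopamine addition following 180 s compound pre-read; cells were inducible HEK293 Trex D1 plated overnight at 30 C, read kinetically at 1 cycle/sec.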
D1 agonist: activates the human D1 dopamine receptor. HEK293 T-REx D1 cells, calcium flux, agonist mode. activation, % at 2 µM. hit rate 1% among 360,000; in the data active means activation above about 30%; further: 0% is about no effect
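Agonism was scored from calcium flux recorded over 180 s (1 read/s) after pintool compound addition, following a 10-cycle baseline. Cells were inducible force-coupled HEK293 TREx D1, plated overnight at 30 C and loaded with no-wash calcium dye.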
ERG Ets-DNA blk: blocks human ERG Ets domain binding to DNA | P11308 | hit rate 0.028% among 370,000 | Potency, µM (doses to about 76.9 µM), without a hit: at the highest dose FP activity, negative = inhibition, hits mostly inhibitors | AID 624246 | fluorescence polarization, His-ERG Ets domain / labelled DNA; active means well fitted inhibition curve with a large enough effect in the polarisation, with a control signal flat; the % refers to the polarisation;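 further: polarization taken with two DNA probes labelled with fluorescein and Texas red; potency means the concentration at half of the fitted maximal effect; % of control where 0% means no effect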
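His-tagged ERG Ets domain (1 uM in the protein solution; 300mM KCl, 50mM Tris-HCl, 1mM EDTA, 1mM DTT, pH 7.5) received compound, then a probe mix of 5 nM fluorescein-DNA and 100nM Texas-615-DNA. Fluorescence polarization was read for both dyes.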
D3 ag: agonists of human D3 dopamine receptor; P35462; D3R DiscoveRx beta-arrestin cells, luminescence, 90 min; max activation, %; hit rate 0.58% among 410,000; in the data active means max activation above about 30%; further: 0% is about no effect
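Agonist mode: compounds and dopamine controls were applied to plated cells for 90 min at 37 degrees C after an overnight attachment at 1500 cells/well. Luminescent read-out followed 30 - 60 minutes at room temperature with DiscoveRx detection reagent.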
Numbers without * were called inactive; ! = not confirmed by another sample; [ ] = remark or other dose.

Cc1ccc(C)c(N2CCN(C(=O)c3ccc4c(=O)n(CCc5ccccc5)c(=O)[nH]c4c3)CC2)c1 was read as D1 potentiator 3.6, D1 antag -30.2*, D1 agonist -1.0, ERG Ets-DNA blk -0.2% and D3 ag 3.0.
For COc1cc(C(CCN2CCCCC2)c2c(OC)cc(OC)c3c(-c4ccccc4)cc(=O)oc23)cc(OC)c1OC (stereo not given) the results were D1 potentiator 3.5, D3 antag -8.6, D1 antag -6.6, D1 agonist 16.7, ERG Ets-DNA blk 6.4% and D3 ag 0.0.
CCCN1CCN(CCCNC(=O)c2cc3c(s2)-c2ccccc2OC3)CC1 was read as D1 potentiator -11.2, D3 antag inconclusive, D1 antag -12.1, D1 agonist 4.8, ERG Ets-DNA blk -0.2% and D3 ag -22.3.
`Cc1cccc(C(=O)NNC(=O)c2c(O)c3ccccc3n(C)c2=O)c1` gave D1 potentiator 0.2, D3 antag 57.8, D1 antag 2.3, D1 agonist 17.3, ERG Ets-DNA blk -4.4% and D3 ag 30.5*.
For O=[N+]([O-])c1cc(C(F)(F)F)ccc1N1CCN(S(=O)(=O)c2ccc3ccccc3c2)CC1 the results were D1 potentiator -1.9, D3 antag -9.4, D1 antag 4.4, D1 agonist 0.9, ERG Ets-DNA blk 0.5% and D3 ag -5.7.
For COc1ccc(CNC(=O)COC(=O)CNC(=O)c2sc3ccccc3c2Cl)cc1OC the results were D1 potentiator -8.4, D3 antag 3.6, D1 antag -5.0, D1 agonist 0.5, ERG Ets-DNA blk -8.6% and D3 ag 8.7.
Screening COc1cc(OC)c(OC)cc1/C=C1\Oc2cc(OS(C)(=O)=O)ccc2C1=O returned D1 potentiator -1.1, D3 antag -14.6, D1 antag -21.8, D1 agonist 52.6*, ERG Ets-DNA blk 13.1% and D3 ag -26.4.
`COc1ccc(OC)c(/C=N/NC(=O)CCN2CCN(C(c3ccccc3)c3ccccc3)CC2)c1` gave D1 potentiator 2.0, D3 antag -22.7, D1 antag -0.3, D1 agonist 2.1, ERG Ets-DNA blk 8.2% and D3 ag -6.3.
`O=C(Cc1ccccc1)Nc1ccc(NC(=O)c2cccs2)cc1Cl` gave D1 potentiator -2.1, D3 antag 1.8, D1 antag -30.8*, D1 agonist 7.5, ERG Ets-DNA blk 12.0% and D3 ag -1.9.
For O=C(NC(NC(=S)Nc1ccccc1C(=O)O)C(Cl)(Cl)Cl)c1cccc([N+](=O)[O-])c1 (stereo not given) the results were D1 potentiator -5.5, D3 antag -79.4*, D1 antag -15.6, D1 agonist 7.0, ERG Ets-DNA blk -9.8% and D3 ag 1.4.
For S=C(Nc1ccc(Cl)c(Cl)c1)NC1CCN(Cc2ccccc2)CC1 the results were D1 potentiator -5.5, D3 antag -55.1*, D1 antag -43.4*, D1 agonist 47.3*, ERG Ets-DNA blk -2.1% and D3 ag -7.4.
For CC(C)CCNC(=O)c1ccc2c(c1)N(C)C(=O)c1ccccc1S2 the results were D1 potentiator -5.6, D3 antag -72.3*, D1 antag 16.5, D1 agonist 3.5, ERG Ets-DNA blk 7.5% and D3 ag -13.6.
COC(=O)c1nc(NC(C)=O)n[nH]1 was read as D1 potentiator 2.3, D1 antag -0.2 and D1 agonist 0.4.
For Cc1c(C(=O)N2CCN(c3ccccn3)CC2)oc2c(F)cccc12 the results were D1 potentiator -0.9, D3 antag -12.2, D1 antag -10.8, D1 agonist 2.8, ERG Ets-DNA blk 0.2% and D3 ag 60.0*.
`O=[N+]([O-])c1cccc(COc2ccc(CN3CCCC3)cc2)c1` gave D3 antag inconclusive, ERG Ets-DNA blk -5.3% and D3 ag -53.9.
`COc1ccc(C(CC(=O)O)NC(=O)Cc2ccccc2)cc1OC` (stereo not given) gave D1 potentiator -4.0, D3 antag -23.7, D1 antag -5.9, D1 agonist 1.2, ERG Ets-DNA blk -2.1% and D3 ag -7.6.
Screening Cc1cccc(N(C)S(=O)(=O)c2ccc(-c3cc(C)no3)s2)c1 returned D1 potentiator 5.4, D3 antag -11.6, D1 antag -4.8, D1 agonist 32.5*!, ERG Ets-DNA blk 11.6% and D3 ag -13.7.
For COCCN(Cc1cn(C)nc1-c1ccc(Oc2ccccc2)cc1)C(C)C the results were D1 potentiator -1.4, D3 antag 4.9, D1 antag -7.8, D1 agonist 0.9, ERG Ets-DNA blk -4.4% and D3 ag -1.6.
Screening COc1ccc(NC(=O)CSc2nc(-c3ccccc3)cc(-c3cc(OC)c(OC)c(OC)c3)c2C#N)c(OC)c1 returned D1 potentiator 6.2, D1 antag 3.7, D1 agonist 32.9*, ERG Ets-DNA blk 2.0% and D3 ag 0.2.
O=C(CSc1nc2c(c(=O)n1-c1ccc(F)cc1)SCC2)NCC1CCCO1 (stereo not given) was read as D1 potentiator -0.9, D3 antag 39.2, D1 antag -1.1, D1 agonist 3.2, ERG Ets-DNA blk -2.8% and D3 ag 11.4.
NC(=O)NC(c1ccccc1)c1ccccc1F (stereo not given) was read as D1 potentiator -0.1, D3 antag 18.4, D1 antag -2.4, D1 agonist -1.9, ERG Ets-DNA blk -0.8% and D3 ag 3.3.
For COc1cccc(C(c2nnnn2CC2CCCO2)N2CCN(C(=O)c3ccco3)CC2)c1OC (stereo not given) the results were D1 potentiator -0.9, D3 antag 0.0, D1 antag -38.1*, D1 agonist 5.9, ERG Ets-DNA blk 0.9% and D3 ag -19.6.
COC(=O)C1=C[C@@H](C(=O)OC)C2C3=C(C(=O)C24CCCCC4)[C@H](C)n2c(=O)n(-c4ccccc4)c(=O)n2[C@@H]3C1 (stereo not given in full) was read as D3 antag 27.6, ERG Ets-DNA blk 19.8% and D3 ag 35.3*.
`CCOc1ccc([N+](=O)[O-])c(N)c1` gave D1 potentiator -4.9, D3 antag -15.2, D1 antag -33.1*, D1 agonist 0.7 and D3 ag -2.9.
Screening CNC(=O)c1cc(C(=O)c2c(Cl)cccc2Cl)c[nH]1 returned D1 potentiator -9.4, D3 antag 9.8, D1 antag -2.1, D1 agonist 5.2, ERG Ets-DNA blk 20.8% and D3 ag -2.4.
For COc1cc(/C=C/C(=O)/C=C(O)/C=C/c2ccc(O)c(OC)c2)ccc1O the results were D1 potentiator -2.3, D3 antag -11.7, D1 antag -16.3, D1 agonist 261.6*, ERG Ets-DNA blk 96.4% and D3 ag 1.2.
